# Results filed as inconclusive are left out. A number with no mark means an inactive call. Active and inactive are the calls of the source. Calls come from the whole dose curve; as a rule, active = well fitted inhibition curve with a large enough effect; inconclusive = small, poorly fitted or top-dose-only effect; inactive = flat fitted curve, though single readings scatter.
# Molecular target: Glutathione peroxidase 1 (Homo sapiens) (UniProt P07203)
# Assay: Primary qHTS Assay for Inhibitors of Recombinant Selenoprotein Glutathione Peroxidase 1 (GPX1) (AID 1845191); note: nearly all actives have a fitted effect of over 65% in size
# Conditions: recombinant GPX1, GR-coupled NADPH fluorescence, 15 min; series mostly up to 27.7 µM; activity, negative = inhibition: at the top concentration
# Summary of the method: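 GPX1 10 nM, GR 100 nM, GSH 1 mM, NADPH 0.5 mM, CHP 0.5 mM (final). 30-min cpd preincubation, RT. Ex340/Em450 read t=0, t=15 min.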
# % is set by controls: 0 for no effect and ±100 for the full control effect.
# Chain of Glutathione peroxidase 1 (Homo sapiens) (P07203 whole entry, looked up): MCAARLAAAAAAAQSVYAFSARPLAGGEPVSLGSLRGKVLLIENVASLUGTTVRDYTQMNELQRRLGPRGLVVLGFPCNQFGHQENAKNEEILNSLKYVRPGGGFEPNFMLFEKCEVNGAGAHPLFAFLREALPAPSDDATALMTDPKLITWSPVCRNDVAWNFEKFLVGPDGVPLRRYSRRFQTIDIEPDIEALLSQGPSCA
Structure (SMILES),"activity, negative = inhibition",outcome,Potency
COCCN1CCC(C(=O)NO)(S(=O)(=O)c2ccc(Oc3ccc(OC(F)(F)F)cc3)cc2)CC1,-18% [at 48.8 µM],–,–
Cc1onc(-c2c(Cl)cccc2Cl)c1CC(=O)NCc1ccc(OCC(F)(F)F)nc1,–,inactive [at 48.8 µM],–
CC1(C)CC[C@]2(C(=O)O[C@@H]3O[C@H](CO)[C@@H](O)[C@H](O)[C@H]3O)CC[C@]3(C)C(=CCC4[C@@]5(C)CC[C@H](O[C@@H]6O[C@H](C(=O)O)[C@@H](O[C@@H]7O[C@H](CO)[C@@H](O)[C@H](O)[C@H]7O)[C@H](O)[C@H]6O)C(C)(C)C5CC[C@]43C)C2C1 (stereo not given in full),–,inactive [at 15.3 µM],–
CN[C@H](CNC(=O)N1CCC[C@@H]([C@@H](OCCNC(=O)OC)c2cccc(Cl)c2)C1)C[C@H]1CCCOC1,–,inactive [at 48.8 µM],–
COC(=O)C1=CO[C@@H](O[C@@H]2O[C@H](CO[C@@H]3O[C@H](CO)[C@@H](O)[C@H](O)[C@H]3O)[C@@H](O)[C@H](O)[C@H]2O)[C@@H]2C(CO)=CC[C@H]12,-15.4%,–,–
CC(C)Oc1ccc(-c2nc(-c3cccc4c3CCC4NCCC(=O)O)no2)cc1C#N (stereo not given),–,inactive [at 48.8 µM],–
C/C=C1/[C@H](O[C@@H]2O[C@H](CO)[C@@H](O)[C@H](O)[C@H]2O)OC=C(C(=O)OC)[C@H]1CC(=O)OCCc1ccc(O)c(O)c1,–,–,inactive
COc1c2cc(c(O)c1OC)CCCCC(O)CCc1ccc(O)c-2c1 (stereo not given),–,inactive,–
COC(=O)C1=CO[C@@H](O[C@@H]2O[C@H](CO)[C@@H](O)[C@H](O)[C@H]2O)[C@@H]2[C@@H](C)[C@@H](O)C(O)[C@H]12 (stereo not given in full),-9.79%,–,–
CC1(C)CC[C@]2(C(=O)O[C@@H]3O[C@H](CO)[C@@H](O)[C@H](O)[C@H]3O)CC[C@]3(C)C(=CCC4[C@@]5(C)CC[C@H](O[C@@H]6O[C@H](C(=O)O)[C@@H](O)[C@H](O)[C@H]6OC6OC(CO)C(O)C(O)C6O)C(C)(C)C5CC[C@]43C)[C@@H]2C1 (stereo not given in full),-6.19% [at 15.3 µM],–,–
COC(=O)C1=COC(O[C@@H]2O[C@H](COC(=O)/C=C/c3ccc(O)cc3)[C@@H](O)[C@H](O)[C@H]2O)C2C(CO)=CCC12 (stereo not given in full),-15%,–,–
NC(Cc1c[nH]c2ccc(O)cc12)C(=O)O (stereo not given),–,inactive [at 48.8 µM],–
COc1cccc2c1c(O)c(C(=O)N(C)c1ccc(C(F)(F)F)cc1)c(=O)n2C,–,–,inactive
CCC1OC(=O)C(C)CC(C)C(=O)/C(C)=C/C(C)C(=O)/C=C/C1(C)O (stereo not given),–,inactive,–
CC1(C)OC(=O)C=C[C@@]2(C)C1CC(=O)[C@]1(C)C2CC[C@@]2(C)[C@H](c3ccoc3)OC(=O)[C@H]3O[C@]321 (stereo not given in full),1.4%,–,–
CC[C@H](NC(=O)c1c(O)c(-c2ccccc2)nc2ccccc12)c1ccccc1,-25.1% [at 48.8 µM],–,–
C[C@@H]1O[C@@H](O[C@@H]2[C@@H](O)[C@H](O[C@@H]3[C@@H](O)[C@@H](O)[C@H](O[C@H]4[C@H](OC(=O)[C@]56CCC(C)(C)C[C@H]5C5=CCC7[C@@]8(C)C[C@H](O)[C@H](O[C@@H]9O[C@H](C(=O)O)[C@@H](O)[C@H](O)[C@H]9O)[C@@](C)(CO)C8[C@H](O)C[C@@]7(C)[C@]5(C)C[C@H]6O)O[C@@H](CO)[C@@H]4O)O[C@H]3C)OC[C@H]2O)[C@H](O)[C@H](O)[C@H]1O (stereo not given in full),–,inactive [at 9.52 µM],–
Cc1ccc(-c2c(-c3nn(C)c4ncnc(N5CC[C@H](N6CCCCC6)C5)c34)cnn2C)cc1,–,inactive [at 48.8 µM],–
CC1(C)CC[C@]2(C(=O)O)CC[C@]3(C)C(=CCC4[C@@]5(C)C[C@@H](O)[C@H](O)[C@@](C)(CO)C5[C@H](O)C[C@]43C)[C@@H]2C1 (stereo not given in full),–,inactive,–
COc1cccc(OC)c1-c1nc(C(=O)N[C@@H](CC(C)C)C(=O)O)cn1-c1ccnc2cc(Cl)ccc12,-3.14% [at 48.8 µM],–,–
CC12CC(c3ccoc3)OC(=O)C1CCC1(C)C2CCC(O)C1(C)O (stereo not given),–,inactive,–
C[C@@H]1CC[C@]2(C(=O)O[C@@H]3O[C@H](CO[C@@H]4O[C@H](CO)[C@@H](O)[C@H](O)[C@H]4O)[C@@H](O)[C@H](O)[C@H]3O)CC[C@]3(C)C(=CCC4[C@@]5(C)CC[C@H](O)[C@](C)(C(=O)O)C5CC[C@]43C)[C@@H]2[C@]1(C)O (stereo not given in full),-11.3% [at 15.3 µM],–,–
COc1cc(/C=C/C(=O)O[C@H]2[C@H](O)[C@@H](CO)O[C@@]2(CO)O[C@H]2O[C@H](CO)[C@@H](O)[C@H](O)[C@H]2O)cc(OC)c1O,-9.6%,–,–
CC12CC34CC(O)C5C(CO)(CO)CC(=O)CC5(C)C3CC1C2C4 (stereo not given),-6.74%,–,–
CC(=O)OCC1OC(O[C@H]2CC[C@@]3(C)C(CC[C@]4(C)C3CC=C3[C@@H]5CC(C)(C)CC[C@]5(C(=O)O)CC[C@]34C)[C@]2(C)CO)C(O)C(O)C1OC1OC(C)C(O)C(OC2OCC(O)C(O)C2O)C1O (stereo not given in full),–,inactive [at 15.3 µM],–

# Source: PubChem BioAssay (NCATS)
